Test results: PubChem BioAssay AID1159580 (chemical genetic matrix, 2015)
“And” between values parts separate entries of the source, which are not always exact repeats. Equal entries are not always repeated. Hit rate of the full screen: of about 5,500 compounds, about 2,000 (36%) were called active. Inconclusive results (about 18%) are left out. Cut-off read from the data, not from the text of the source: active = normalized growth mostly below about 0.91 (no sharp cut-off); inconclusive = no clear call, values can overlap the other calls; inactive = mostly above about 0.92. Some of the results follow.

Assay: chemical genetic growth profiling, strain panel (AID 1159580);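 note: tested at 20 µM; growth read once vehicle control cultures reached saturation at 30 °C; 1 = growth at the plate median or of vehicle wells; lower values mean less growth of the strain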
Conditions: S. cerevisiae deletion strains, growth OD

Measured: normalized growth

NC(=O)CC[C@@H](N)C(=O)O
inactive: locus YAL021C, strain ccr4, stronger effect = lower value 1.02 | locus YAL026C, strain drs2, stronger effect = lower value 1.05 | locus YAL030W, strain snc1, stronger effect = lower value 1.04 | locus YBL061C, strain skt5, stronger effect = lower value 1.03 | locus YBR009C, strain hhf1, stronger effect = lower value 1.03 | locus YBR021W, strain FUR4, stronger effect = lower value 1.04 | locus YBR023C, strain chs3, stronger effect = lower value 1.03 | locus YBR171W, strain sec66, stronger effect = lower value 1.05 | locus YBR229C, strain ROT2, stronger effect = lower value 1.01 | locus YBR231C, strain swc5, stronger effect = lower value 1.02 | locus YBR279W, strain paf1, stronger effect = lower value 1.02 | locus YCL011C, strain gbp2, stronger effect = lower value 1.02 | locus YCL016C, strain dcc1, stronger effect = lower value 1.02 | locus YCL029C, strain bik1, stronger effect = lower value 1.01 | locus YCL061C, strain MRC1, stronger effect = lower value 1.02 | locus YCL069W, strain vba3, stronger effect = lower value 1.02 | locus YCR088W, strain abp1, stronger effect = lower value 1.03 | locus YDL005C, strain med2, stronger effect = lower value 1.04 | locus YDL035C, strain GPR1, stronger effect = lower value 1.06 | locus YDL040C, strain nat1, stronger effect = lower value 1.02 | locus YDL074C, strain BRE1, stronger effect = lower value 1.09 | locus YDL101C, strain DUN1, stronger effect = lower value 1.02 | locus YDL185W, strain tfp1, stronger effect = lower value 1.01 | locus YDL192W, strain arf1, stronger effect = lower value 1.03 | locus YDR001C, strain nth1, stronger effect = lower value 1.02 | locus YDR069C, strain doa4, stronger effect = lower value 1.03 | locus YDR101C, strain arx1, stronger effect = lower value 1.01 | locus YDR137W, strain rgp1, stronger effect = lower value 1.06 | locus YDR159W, strain sac3, stronger effect = lower value 1.08 | locus YDR162C, strain NBP2, stronger effect = lower value 1.05 | locus YDR195W, strain ref2 1.01 | locus YDR297W, strain sur2, stronger effect = lower value 1.02 | locus YDR318W, strain mcm21, stronger effect = lower value 0.996 | locus YDR334W, strain swr1, stronger effect = lower value 1.03 | locus YDR335W, strain msn5, stronger effect = lower value 1.04 | locus YDR388W, stronger effect = lower value 0.993 | locus YDR392W, strain spt3, stronger effect = lower value 0.937 | locus YDR502C, strain sam2, stronger effect = lower value 1.02 | locus YEL003W, strain gim4, stronger effect = lower value 1.02 | locus YEL037C, strain rad23, stronger effect = lower value 1.03 | locus YEL061C, strain CIN8 (second series), stronger effect = lower value 1.02 | locus YEL061C, strain CIN8, stronger effect = lower value 1.02 | locus YER015W, strain faa2, stronger effect = lower value 1.03 | locus YER016W, strain bim1, stronger effect = lower value 1.02 | locus YER110C, stronger effect = lower value 0.996 | locus YER111C, strain swi4, stronger effect = lower value 1.02 | locus YER155C, strain BEM2 (second series), stronger effect = lower value 0.971 | locus YER155C, strain BEM2, stronger effect = lower value 1.01 | locus YER167W, strain BCK2, stronger effect = lower value 1.02 | locus YFR010W, strain ubp6, stronger effect = lower value 1.05 | locus YGL078C, strain dbp3, stronger effect = lower value 1.03 | locus YGL086W, strain mad1, stronger effect = lower value 1.02 | locus YGL167C, strain pmr1, stronger effect = lower value 1.04 | locus YGL173C, strain kem1, stronger effect = lower value 1.04 | locus YGL227W, strain vid30, stronger effect = lower value 1.02 | locus YGL240W, strain doc1, stronger effect = lower value 1.02 | locus YGL248W, strain PDE1, stronger effect = lower value 1.02 | locus YGL253W, strain hxk2, stronger effect = lower value 1.06 | locus YGR078C, strain PAC10, stronger effect = lower value 1.04 | locus YGR135W, strain pre9, stronger effect = lower value 1.02 | locus YGR252W, strain gcn5, stronger effect = lower value 1.14 | locus YHR013C, strain ard1, stronger effect = lower value 1.07 | locus YHR027C, strain rpn1, stronger effect = lower value 1.04 | locus YHR030C, strain SLT2, stronger effect = lower value 1.02 and 1.05 | locus YHR079C, strain IRE1 (second series), stronger effect = lower value 0.987 | locus YHR079C, strain IRE1, stronger effect = lower value 1.03 | locus YHR094C, strain hxt1, stronger effect = lower value 0.984 | locus YHR129C, strain ARP1, stronger effect = lower value 1.03 | locus YHR142W, strain chs7, stronger effect = lower value 1.05 | locus YHR200W, strain rpn10, stronger effect = lower value 1 | locus YIL066C, strain RNR3, stronger effect = lower value 1.05 | locus YIL073C, strain SPO22, stronger effect = lower value 1.13 | locus YIL125W, strain kgd1, stronger effect = lower value 1.02 | locus YIR030C, strain dcg1, stronger effect = lower value 0.998 | locus YJL092W, strain hpr5, stronger effect = lower value 1.03 | locus YJL095W, strain BCK1 (second series), stronger effect = lower value 1.02 | locus YJL095W, strain BCK1, stronger effect = lower value 1.05 and 1.04 | locus YJL115W, strain asf1, stronger effect = lower value 1.02 | locus YJL129C, strain trk1, stronger effect = lower value 1.07 | locus YJL134W, strain LCB3, stronger effect = lower value 1.01 | locus YJL154C, strain vps35, stronger effect = lower value 1.02 | locus YJL164C, strain tpk1, stronger effect = lower value 1.03 | locus YJL166W, strain qcr8, stronger effect = lower value 1.04 | locus YJL168C, strain set2, stronger effect = lower value 0.989 | locus YJL187C, strain SWE1 (second series), stronger effect = lower value 1.03 | locus YJL187C, strain SWE1, stronger effect = lower value 1.06 | locus YJR043C, strain POL32, stronger effect = lower value 1.04 | locus YJR066W, strain TOR1, stronger effect = lower value 1 | locus YKL009W, strain mrt4, stronger effect = lower value 1.08 | locus YKL068W, stronger effect = lower value 1.02 | locus YKL085W, strain MDH1 (second series), stronger effect = lower value 1.01 | locus YKL085W, strain MDH1, stronger effect = lower value 1.01 | locus YKL160W, strain elf1, stronger effect = lower value 1.02 | locus YKR001C, strain vps1, stronger effect = lower value 1.05 | locus YKR026C, strain gcn3, stronger effect = lower value 1.03 | locus YKR091W, strain srl3, stronger effect = lower value 1.03 | locus YLL001W, strain dnm1, stronger effect = lower value 1 | locus YLL026W, stronger effect = lower value 1.03 | locus YLL041C, strain sdh2, stronger effect = lower value 1.02 | locus YLR027C, strain aat2, stronger effect = lower value 1.02 | locus YLR039C, strain RIC1, stronger effect = lower value 1.11 | locus YLR058C, strain SHM2, stronger effect = lower value 1.02 | locus YLR102C, strain apc9, stronger effect = lower value 0.98 | locus YLR113W, strain HOG1, stronger effect = lower value 1.02 | locus YLR221C, strain rsa3, stronger effect = lower value 1.04 | locus YLR258W, strain gsy2, stronger effect = lower value 1.02 | locus YLR262C, strain YPT6 (second series), stronger effect = lower value 1.05 | locus YLR262C, strain YPT6, stronger effect = lower value 1.1 | locus YLR268W, strain sec22, stronger effect = lower value 1.05 | locus YLR320W, strain mms22, stronger effect = lower value 1.04 | locus YLR330W, strain CHS5, stronger effect = lower value 1.03 | locus YLR342W, strain FKS1 (second series), stronger effect = lower value 1.07 | locus YLR342W, strain FKS1, stronger effect = lower value 1.03 | locus YLR357W, strain rsc2, stronger effect = lower value 1.05 | locus YLR370C, strain arc18, stronger effect = lower value 1.03 | locus YLR371W, strain rom2, stronger effect = lower value 0.993 | locus YLR384C, strain iki3, stronger effect = lower value 1.02 | locus YLR418C, strain cdc73, stronger effect = lower value 1.07 | locus YML016C, strain PPZ1, stronger effect = lower value 1.01 | locus YML032C, strain rad52, stronger effect = lower value 1.02 | locus YML120C, strain ndi1, stronger effect = lower value 1.03 | locus YML124C, strain tub3, stronger effect = lower value 1.01 | locus YMR058W, strain fet3, stronger effect = lower value 1.04 | locus YMR078C, strain ctf18, stronger effect = lower value 0.988 | locus YMR125W, strain sto1, stronger effect = lower value 1.03 | locus YMR129W, stronger effect = lower value 1.02 | locus YMR205C, strain PFK2, stronger effect = lower value 1.04 | locus YMR223W, strain ubp8, stronger effect = lower value 1.02 | locus YMR231W, strain pep5, stronger effect = lower value 1.03 | locus YMR263W, strain SAP30, stronger effect = lower value 1.02 | locus YMR307W, strain GAS1, stronger effect = lower value 1.13 | locus YNL067W, strain RPL9B, stronger effect = lower value 1.03 | locus YNL071W, strain lat1, stronger effect = lower value 1.03 | locus YNL153C, strain GIM3, stronger effect = lower value 1.02 | locus YNL183C, strain NPR1, stronger effect = lower value 1.01 | locus YNL209W, strain ssb2, stronger effect = lower value 1.02 | locus YNL233W, strain BNI4, stronger effect = lower value 1.03 | locus YNL248C, strain rpa49, stronger effect = lower value 1.05 | locus YNL250W, strain rad50, stronger effect = lower value 1.03 | locus YNL271C, strain bni1, stronger effect = lower value 1.02 | locus YNL298W, strain CLA4, stronger effect = lower value 1.02 | locus YNL307C, strain MCK1, stronger effect = lower value 0.995 | locus YNL322C, strain KRE1 (second series), stronger effect = lower value 1.02 | locus YNL322C, strain KRE1, stronger effect = lower value 1.02 | locus YNR049C, strain mso1, stronger effect = lower value 1.04 | locus YNR052C, strain pop2, stronger effect = lower value 1.03 | locus YOL012C, strain htz1 1.02 | locus YOL147C, strain pex11, stronger effect = lower value 1 | locus YOR001W, strain rrp6, stronger effect = lower value 1.04 | locus YOR061W, strain CKA2, stronger effect = lower value 1.02 | locus YOR069W, strain VPS5, stronger effect = lower value 1.01 | locus YOR070C, strain gyp1, stronger effect = lower value 1.01 | locus YOR080W, strain dia2, stronger effect = lower value 1.03 | locus YOR083W, strain WHI5, stronger effect = lower value 1.01 | locus YOR106W, strain vam3, stronger effect = lower value 1.06 | locus YOR136W, strain idh2, stronger effect = lower value 1.02 | locus YOR144C, strain elg1, stronger effect = lower value 1 | locus YOR184W, strain ser1, stronger effect = lower value 1.05 | locus YOR231W, strain MKK1, stronger effect = lower value 1.03 | locus YOR265W, strain rbl2, stronger effect = lower value 1.02 | locus YOR270C, strain vph1, stronger effect = lower value 1.1 | locus YOR290C, strain snf2, stronger effect = lower value 1.03 | locus YOR316C, strain cot1, stronger effect = lower value 0.987 | locus YPL051W, strain arl3, stronger effect = lower value 1 | locus YPL078C, strain atp4, stronger effect = lower value 1.01 | locus YPL106C, strain sse1, stronger effect = lower value 1.01 | locus YPL240C, strain hsp82, stronger effect = lower value 1.02 | locus YPL241C, strain CIN2, stronger effect = lower value 1.01 | locus YPL256C, strain CLN2, stronger effect = lower value 1.05 | locus YPR119W, strain clb2, stronger effect = lower value 0.991 | locus YPR141C, strain kar3, stronger effect = lower value 1.01 | locus YPR163C, strain tif3, stronger effect = lower value 0.99 | locus YPR167C, strain met16, stronger effect = lower value 1 | strain wtn01, stronger effect = lower value 1.06
